Data as given in the supplement of paper PMC10338343.
± gives the standard deviation.

System: MILI (PIWIL2) piRISC loaded with L1MC piRNA (26 nt)
Test: pre-steady-state target cleavage rate (min^-1); guide: L1MC piRNA 5'p-UAACUAAAUACUAUGCAAGCUGUAGG; MIWI and MILI are mouse PIWI proteins and EfPiwi is from a freshwater sponge; tags in brackets are library labels; higher = faster piRNA-guided slicing of the target
Outline: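 A transcribed, DNA-blocked target RNA library […] was incubated at 33 °C for 0–8 or 0–960 min with 1 nM active affinity-purified piRISC carrying one synthetic guide, in HEPES–potassium acetate buffer with or without 500 nM GTSF1 partner protein. Uncleaved targets were then sequenced and normalised to depth and to weakly complementary targets. Data from three trials were pooled, with k3 capped at 0.0001 min^-1, and a burst-and-steady-state fit yielded the pre-steady-state cleavage rate.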

[1] = auxiliary factor: 500 nM mouse GTSF1
[2] = auxiliary factor: none (no GTSF1)
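Note: 1 nM active piRISC with 0.1 nM target library at 33 °C single turnover.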

Sequence	pre-steady-state target cleavage rate [1]	pre-steady-state target cleavage rate [2]
UCCUGGAUGAGCUACCAUAGUAUUUAGUUA	0.101 ± 0.018	0.00301 ± 0.0025
UCCUGGAUCAGCUUGCUUAGUAUUUAGUAA	0.218 ± 0.012	0.00347 ± 0.0021
UCCUGGAUGAGCUUGGAUAGUUUUUAGUUA	0.0261 ± 0.0072	0.00424 ± 0.0026
UCCUGGAUGAGCUUGCAUUGUAUAUAGUUA	0.0992 ± 0.012	0.00388 ± 0.0029
UCCUGGAUGUGCUUGCAUAGUAUGUUAGUUA	0.0646 ± 0.012	0.00452 ± 0.0032
UCCUGGAUGUGCUAGCAAAGUAUUUAGUUA	0.0105 ± 0.0034	0.00469 ± 0.0015
UCCUGGAUGAGCUUGCAUAGAUAUUUAGUUA	0.00786 ± 0.0038	0.00424 ± 0.0022
UCCUGGAUGUCCUUGCAUUGUAAUUAGUUA	0.014 ± 0.0069	0.00354 ± 0.0025
UCCUGGUACAGCUUGCAUACUAUUUAGUUA	0.104 ± 0.024	0.00577 ± 0.0035
UCCUGGAUGAGGAAGCAUAGUAUUUAGUUA	0.0519 ± 0.012	0.00494 ± 0.0027
UCCUGGAUGUCGAAGCAUAGUAUUUAGUUU [g2:g16:cont:t1U]	0.0307 ± 0.0082	0.00447 ± 0.0018
UCCUGCUACAGCUUGCAUAGGUAUUUAGUUA	0.00815 ± 0.0047	0.00421 ± 0.0024
UCCUGGAUCAGCUUGGAUAGUAUAUAGUUA	0.124 ± 0.018	0.00459 ± 0.0024
UCCUGGAACAGCUUGCUUAGUUUUUAGUUA	0.0579 ± 0.012	0.00375 ± 0.0024
UCCUGGAUGUCGUUGCAAAGUAUUUAGUUA	0.0181 ± 0.0047	0.00739 ± 0.0022
UCCUGGUUCAGCUUGGAUAGUAUUUAGUUA	0.191 ± 0.022	0.013 ± 0.0035
UCCUGGAUGUCGAUGCAUAGUAUUUAGUA	0.0708 ± 0.011	0.00401 ± 0.0022
UCCUGGAUGUGCUUGCAUUGUAAUUAGUUA	0.0229 ± 0.0072	0.00338 ± 0.0033
UCCUGGAUGUCGAUGCAUAGUAUUAAGUUA	0.122 ± 0.017	0.0035 ± 0.0025
UCCUGGAUGUCGAUGCAUAGUAAAUAGUUA	0.0191 ± 0.0068	0.00231 ± 0.0023

Sequence	pre-steady-state target cleavage rate [1]	pre-steady-state target cleavage rate [2]
UCCUGGAUGUCGUUGCAUAGUAUUUAGUUG [g2:g18:cont:t1G]	0.1 ± 0.016	0.00688 ± 0.003
UCCUGGAUGUGCUUGCAUACAAUUUAGUUA	0.00405 ± 0.0039	0.0028 ± 0.0024
UCCUGGAACUCGUUGCAUAGUAUUUAGUAA	0.165 ± 0.021	0.00378 ± 0.002
UCCUGGAUGUCCUAGCAUAGUAAUUAGUUA	0.0282 ± 0.01	0.00305 ± 0.0025
UCCUGGAUGAGCAUGCAUAGUAUUUACUUA	0.122 ± 0.029	0.00352 ± 0.0028
UCCUGGUACAGCUUGCAUAGUUAAUAGUUA	0.0312 ± 0.01	0.00424 ± 0.0026
UCCUGGUACAGCUUGCUAUGUAUUUAGUUA	0.0246 ± 0.0085	0.00465 ± 0.0027
UCCUGGAUGUCCUUGCUUAGUAAUUAGUUA	0.0235 ± 0.0061	0.00598 ± 0.0019
UCCUGGAUGUCGAUGCACAGUAUUUAGUUA	0.0311 ± 0.0057	0.00443 ± 0.0024
UCCUGGAUGUGGAUGCAUAGUAUUUAGUAA	0.0714 ± 0.012	0.00471 ± 0.003
UCCUGGAACAGCAUGCAUACUAUUUAGUUA	0.0727 ± 0.0093	0.00273 ± 0.0026
UCCUGGAUGUCGAAGCAUAGUGUUUAGUUA	0.0115 ± 0.0044	0.00454 ± 0.0019
UCCUGGAUGUGCUUGCAUAGUAAUUUAGUUA	0.0286 ± 0.01	0.0056 ± 0.0026
UCCUGGAUGACCUUGCAUUGUAUUUAGUUA	0.0617 ± 0.0098	0.00446 ± 0.0029
UCCUGGAUGUCCUUGCAUAGUAAUAAGUUA	0.0367 ± 0.013	0.00284 ± 0.0025
UCCUGGAUGUCGUUGCAUAGUUAUUUAGUUA	0.00477 ± 0.0039	0.00324 ± 0.003
UCCUGGAUCAGCUUGCAUAGUAUUCAGUUA	0.179 ± 0.024	0.00376 ± 0.0025
UCCUGGAUGUCGAAGCAUAGUAUUUAGUUUA	0.0244 ± 0.0042	0.00589 ± 0.0023
UCCUGGAUGAGCUAGCAUAGUAUUAAGUUA	0.226 ± 0.023	0.00417 ± 0.0024
UCCUGGUACAGCUAGCAUAGUAUAUAGUUA	0.183 ± 0.026	0.00329 ± 0.0024
